Laboratory results as given in the supplement of paper PMC8728848.
Shown is part of a subset that was picked to be rich in the strongest signals.

Tests used:
Assay in all cases: glycan array binding signal (z-score within array); higher = stronger binding
[1] = test system: Neu5Ac(a2-3)Gal6S(b1-4)[Fuc(a1-3)]GlcNAc; settings: glycan notation: IUPAC condensed, linker removed
Outline: (§1)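 From the Consortium for Functional Glycomics database, 3228 arrays were curated, keeping only those whose protein sequence was available. Binding is given as a within-array Z-score averaged across arrays sharing a protein sequence and across linkers. Negative Z-scores can be read as non-binding.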

Neu5Ac(a2-3)GalNAc = settings: glycan notation: IUPAC condensed, linker removed
Outline: as §1

[2] = test system: Neu5Ac(a2-3)GalNAc(b1-4)GlcNAc; settings: glycan notation: IUPAC condensed, linker removed
Outline: as §1

[3] = test system: Neu5Ac(a2-6)Gal(b1-3)GlcNAc(b1-3)[Gal(b1-4)GlcNAc(b1-6)]Gal(b1-4)Glc; settings: glycan notation: IUPAC condensed, linker removed; mutation: R125K
Outline: as §1

[4] = test system: Neu5Ac(a2-3)[GalNAc(b1-4)]Gal(b1-4)GlcNAc; settings: glycan notation: IUPAC condensed, linker removed
Outline: as §1

[5] = test system: Neu5Ac(a2-6)Gal(b1-4)GlcNAc(b1-2)Man(a1-3)[Gal(b1-4)GlcNAc(b1-2)Man(a1-6)]Man(b1-4)GlcNAc(b1-4)GlcNAc; settings: glycan notation: IUPAC condensed, linker removed
Outline: as §1

Neu5Ac(a2-3)Gal = settings: glycan notation: IUPAC condensed, linker removed
Outline: as §1

[6] = test system: Neu5Ac(a2-3)[GalNAc(b1-4)]Gal(b1-4)GlcNAc(b1-3)GalNAc; settings: glycan notation: IUPAC condensed, linker removed
Outline: as §1

[7] = test system: Neu5Ac(a2-3)[GalNAc(b1-4)]Gal(b1-4)Glc; settings: glycan notation: IUPAC condensed, linker removed
Outline: as §1

Sequence of C3b (Homo sapiens), P01024 (P01024 23-667): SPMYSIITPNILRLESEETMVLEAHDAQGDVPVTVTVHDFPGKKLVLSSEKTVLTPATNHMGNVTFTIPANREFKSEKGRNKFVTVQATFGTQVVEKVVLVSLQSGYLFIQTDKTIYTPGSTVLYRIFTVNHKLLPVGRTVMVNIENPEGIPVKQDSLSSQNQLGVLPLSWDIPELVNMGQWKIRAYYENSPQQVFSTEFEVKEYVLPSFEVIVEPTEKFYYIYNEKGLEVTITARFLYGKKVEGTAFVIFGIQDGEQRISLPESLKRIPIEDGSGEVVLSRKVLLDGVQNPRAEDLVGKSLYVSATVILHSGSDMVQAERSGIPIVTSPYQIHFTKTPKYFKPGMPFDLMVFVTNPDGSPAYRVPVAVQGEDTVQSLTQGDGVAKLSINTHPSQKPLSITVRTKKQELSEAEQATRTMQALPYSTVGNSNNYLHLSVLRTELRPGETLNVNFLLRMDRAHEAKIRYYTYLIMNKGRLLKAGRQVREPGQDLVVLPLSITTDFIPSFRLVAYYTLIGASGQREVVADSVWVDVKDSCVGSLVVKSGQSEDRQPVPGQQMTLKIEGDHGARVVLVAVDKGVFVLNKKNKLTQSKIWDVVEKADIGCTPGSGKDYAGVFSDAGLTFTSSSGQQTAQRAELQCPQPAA
Sequence of CHI3L1 (Homo sapiens), P36222 (P36222 whole entry): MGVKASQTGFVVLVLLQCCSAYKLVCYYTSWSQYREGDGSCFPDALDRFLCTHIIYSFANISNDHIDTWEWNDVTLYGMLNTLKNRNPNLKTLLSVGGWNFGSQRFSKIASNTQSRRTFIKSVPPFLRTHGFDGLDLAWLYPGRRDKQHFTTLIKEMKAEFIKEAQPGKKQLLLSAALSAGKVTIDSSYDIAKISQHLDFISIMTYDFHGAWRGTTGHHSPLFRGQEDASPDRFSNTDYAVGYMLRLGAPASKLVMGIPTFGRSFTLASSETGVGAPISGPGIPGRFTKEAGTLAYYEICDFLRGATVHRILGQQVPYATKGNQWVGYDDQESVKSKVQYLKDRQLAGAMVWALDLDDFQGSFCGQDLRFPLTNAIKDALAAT
Sequence of Neurocan (Homo sapiens), O14594 (O14594 other isoform, or with tags, fused parts or gaps): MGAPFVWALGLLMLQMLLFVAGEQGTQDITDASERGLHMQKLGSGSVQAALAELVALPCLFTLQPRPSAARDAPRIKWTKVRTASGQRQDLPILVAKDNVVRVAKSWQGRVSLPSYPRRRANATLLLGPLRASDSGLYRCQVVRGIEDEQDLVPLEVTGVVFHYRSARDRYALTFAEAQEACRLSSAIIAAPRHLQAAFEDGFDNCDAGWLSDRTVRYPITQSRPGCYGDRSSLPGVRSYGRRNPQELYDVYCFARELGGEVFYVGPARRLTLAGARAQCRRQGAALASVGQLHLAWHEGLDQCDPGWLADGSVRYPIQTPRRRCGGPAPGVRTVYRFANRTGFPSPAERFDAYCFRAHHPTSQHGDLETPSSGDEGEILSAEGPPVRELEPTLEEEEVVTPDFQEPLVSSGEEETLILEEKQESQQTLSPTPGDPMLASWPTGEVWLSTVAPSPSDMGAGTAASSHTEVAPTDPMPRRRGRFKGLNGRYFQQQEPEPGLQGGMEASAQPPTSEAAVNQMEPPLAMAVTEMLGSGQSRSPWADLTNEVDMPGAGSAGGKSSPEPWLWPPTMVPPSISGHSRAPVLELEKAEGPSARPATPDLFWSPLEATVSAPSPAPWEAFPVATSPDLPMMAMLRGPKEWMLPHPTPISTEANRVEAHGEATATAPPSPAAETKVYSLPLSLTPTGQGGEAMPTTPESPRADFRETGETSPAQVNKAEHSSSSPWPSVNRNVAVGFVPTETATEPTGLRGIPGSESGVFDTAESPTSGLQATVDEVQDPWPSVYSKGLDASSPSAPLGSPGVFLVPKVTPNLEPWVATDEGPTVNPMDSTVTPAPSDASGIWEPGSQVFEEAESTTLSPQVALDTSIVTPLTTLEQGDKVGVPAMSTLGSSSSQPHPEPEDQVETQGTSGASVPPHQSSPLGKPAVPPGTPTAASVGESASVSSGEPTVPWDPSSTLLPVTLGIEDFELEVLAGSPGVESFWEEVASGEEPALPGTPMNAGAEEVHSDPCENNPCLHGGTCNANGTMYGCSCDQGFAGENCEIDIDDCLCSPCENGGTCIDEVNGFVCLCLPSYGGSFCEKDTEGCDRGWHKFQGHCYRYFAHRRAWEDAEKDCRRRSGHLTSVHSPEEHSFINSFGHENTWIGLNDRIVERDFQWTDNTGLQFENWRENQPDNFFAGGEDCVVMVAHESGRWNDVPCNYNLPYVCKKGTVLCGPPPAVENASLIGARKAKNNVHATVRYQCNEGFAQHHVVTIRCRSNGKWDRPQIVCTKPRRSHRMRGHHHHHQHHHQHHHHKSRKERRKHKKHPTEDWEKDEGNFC
Sequence of 6RG (Lolium perenne) (chain, as listed by the source): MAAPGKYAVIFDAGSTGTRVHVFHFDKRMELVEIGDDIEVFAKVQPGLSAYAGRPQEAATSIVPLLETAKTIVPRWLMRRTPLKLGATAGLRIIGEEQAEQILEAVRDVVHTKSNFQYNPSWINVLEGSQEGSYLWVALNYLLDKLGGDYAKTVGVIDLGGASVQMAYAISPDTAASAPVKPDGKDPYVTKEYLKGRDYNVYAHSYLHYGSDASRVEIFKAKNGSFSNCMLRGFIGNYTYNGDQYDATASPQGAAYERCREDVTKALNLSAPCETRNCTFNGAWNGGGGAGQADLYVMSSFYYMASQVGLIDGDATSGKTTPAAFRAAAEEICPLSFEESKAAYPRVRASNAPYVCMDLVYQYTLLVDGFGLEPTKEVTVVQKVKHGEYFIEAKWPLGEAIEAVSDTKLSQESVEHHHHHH
Sequence of wLAT-1A (Homo sapiens), Q01650 (Q01650 whole entry): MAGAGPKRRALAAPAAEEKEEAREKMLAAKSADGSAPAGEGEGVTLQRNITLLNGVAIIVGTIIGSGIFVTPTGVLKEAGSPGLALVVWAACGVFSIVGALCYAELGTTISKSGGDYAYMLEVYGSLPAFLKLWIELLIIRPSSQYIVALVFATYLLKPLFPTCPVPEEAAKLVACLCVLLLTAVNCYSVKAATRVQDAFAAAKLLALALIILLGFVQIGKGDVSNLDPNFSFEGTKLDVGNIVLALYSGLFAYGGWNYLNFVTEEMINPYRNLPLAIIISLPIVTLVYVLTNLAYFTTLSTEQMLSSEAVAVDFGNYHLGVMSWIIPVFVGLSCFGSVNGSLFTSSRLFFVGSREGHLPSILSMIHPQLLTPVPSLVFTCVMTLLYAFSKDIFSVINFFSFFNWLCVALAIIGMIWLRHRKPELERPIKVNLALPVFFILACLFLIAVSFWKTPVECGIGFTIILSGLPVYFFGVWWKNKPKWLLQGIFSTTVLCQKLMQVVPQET
Sequence of PILRb (Mus musculus), Q2YSF2 (Q2YSF2 entry or part of it): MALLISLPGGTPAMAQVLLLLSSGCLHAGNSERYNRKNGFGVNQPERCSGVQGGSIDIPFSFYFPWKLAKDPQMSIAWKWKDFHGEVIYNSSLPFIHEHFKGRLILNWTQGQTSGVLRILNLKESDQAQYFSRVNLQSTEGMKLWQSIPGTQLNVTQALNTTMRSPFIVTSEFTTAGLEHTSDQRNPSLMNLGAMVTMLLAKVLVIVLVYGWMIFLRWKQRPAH
Sequence of Regenerating Gene IV (Homo sapiens), Q9BYZ8 (Q9BYZ8 whole entry, looked up): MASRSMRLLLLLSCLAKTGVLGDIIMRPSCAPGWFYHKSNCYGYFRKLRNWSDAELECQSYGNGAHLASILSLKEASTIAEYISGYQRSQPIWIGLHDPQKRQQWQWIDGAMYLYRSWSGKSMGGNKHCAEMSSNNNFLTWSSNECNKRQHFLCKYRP

Question: CHI3L1 (Homo sapiens), P36222 was tested. Which “glycan array binding signal (z-score)” value [1] did it give?
Answer: -0.117

Question: What about the “glycan array binding signal (z-score)” value (Neu5Ac(a2-3)GalNAc) of the same substance?
Answer: -0.131

Question: Siglec-8 (Homo sapiens), Q9NYZ4 was tested. Which “glycan array binding signal (z-score)” value [1] did it give?
Answer: 15

Question: What about the “glycan array binding signal (z-score)” value [2] of the same substance?
Answer: -0.069

Question: And the “glycan array binding signal (z-score)” value [3]?
Answer: -0.472

Question: What does the source list for C3b (Homo sapiens), P01024?
Answer: glycan array binding signal (z-score) [2]: 1.01; glycan array binding signal (z-score) [4]: -0.304; glycan array binding signal (z-score) [5]: -0.286

Question: Which “glycan array binding signal (z-score)” value (Neu5Ac(a2-3)GalNAc) does the source give for MpAFP RI GFP (Marinomonas primoryensis) here?
Answer: 2.97

Question: For 6RG (Lolium perenne), which “glycan array binding signal (z-score)” value (Neu5Ac(a2-3)Gal) is on record?
Answer: -0.339

Question: Neurocan (Homo sapiens), O14594 was tested. Which “glycan array binding signal (z-score)” value [6] did it give?
Answer: -0.87

Question: PILRb (Mus musculus), Q2YSF2 was tested. Which “glycan array binding signal (z-score)” value [4] did it give?
Answer: -0.329

Question: Which “glycan array binding signal (z-score)” value [7] does the source give for “Regenerating Gene IV (Homo sapiens), Q9BYZ8” here?
Answer: 0.356

Question: For wLAT-1A (Homo sapiens), Q01650, which “glycan array binding signal (z-score)” value [5] is on record?
Answer: -0.898
